The record followed here is PubChem BioAssay (NCATS).

The structures appear in SMILES notation. Values joined by “and” are separate entries in the source; they are usually repeats but may differ in a detail not shown here. Equal entries are not always repeated. Records with an inconclusive call do not appear. The source holds several records for some structures; these can differ, active in one and inactive in another. Active and inactive are the calls of the source. The call rests on the fitted dose curve; in most records, active means well fitted inhibition curve with a large enough effect; inconclusive means small, poorly fitted or top-dose-only effect; inactive means flat fitted curve, though single readings scatter.

One assay concerns TAB109. In words: qHTS profiling for inhibitors of Plasmodium falciparum proliferation (AID 504749). To be noted: P. falciparum in erythrocytes, SYBR Green DNA, 72 h; series mostly up to 28.7 µM. A digest of the protocol: (§1)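 Readout was DNA-dye fluorescence from lysed cultures, ex 485/em 535 nm. Parasitized red cells had grown 72 h with compound; data scaled between 0.29 uM artemisinin and DMSO wells and corrected using vehicle-only plates.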
Background: Quantitative high-throughput screening tests each substance at several concentrations.

The subject of a further assay is TAB113. Described as above. As to conditions: P. falciparum in erythrocytes, SYBR Green DNA, 72 h; series mostly up to 28.7 µM. In short, it runs like this: as §1
For a further assay, the system named is PC49. Described as above. As to conditions: P. falciparum in erythrocytes, SYBR Green DNA, 72 h; series mostly up to 28.7 µM. A digest of the protocol: as §1
The next assay relates to SC27B. The description is as above. To be noted: P. falciparum in erythrocytes, SYBR Green DNA, 72 h; series mostly up to 28.7 µM. In short, it runs like this: as §1
The test system of another assay is TAB165. The assay is described as above. As to conditions: P. falciparum in erythrocytes, SYBR Green DNA, 72 h; series mostly up to 28.7 µM. A digest of the protocol:
as §1

The next assay relates to W2. The assay is described as above. As to conditions: P. falciparum in erythrocytes, SYBR Green DNA, 72 h; series mostly up to 28.7 µM. A digest of the protocol: as §1
The next assay concerns CRL-7250. In words: Cytotoxic Profiling of Annotated Libraries Using Quantitative High-Throughput Screening (AID 1296008). On max response: on the % scale 0 is the no-effect control and ±100 the full control effect. As to conditions: Five cell lines viability, CellTiter-Glo ATP luminescence, 48-72 h; max response: stronger effect = lower value. A digest of the protocol: (§2)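 Cells exposed to compounds for 48 or 72 hr at 37 degrees Celsius. Viability read as ATP-coupled luminescence with CellTiter-Glo after 10 min at room temperature.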
A general note: In ATP-based viability assays light output follows the ATP content of the culture.

Assay [1] has as its system HaCat. The description is as above. To be noted: Five cell lines viability, CellTiter-Glo ATP luminescence, 48-72 h; max response: stronger effect = lower value. A digest of the protocol: as §2
In the next assay the test system is KB-3-1. The description is as above. As to conditions: Five cell lines viability, CellTiter-Glo ATP luminescence, 48-72 h; max response: stronger effect = lower value. In short, it runs like this: as §2
Assay [2] relates to NIH3T3. Described as above. To be noted: Five cell lines viability, CellTiter-Glo ATP luminescence, 48-72 h; max response: stronger effect = lower value. In short, it runs like this: as §2
Another assay concerns MCC-13. In words: qHTS assay to identify novel small-molecules to repurpose for Merkel cell carcinoma treatment (AID 1296009). As to conditions: MCC and control cell lines, CellTiter-Glo viability, 72 h; series mostly up to 46 µM. A digest of the protocol:
(§3)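 Cells were incubated with compound for 72 hr at 37 degree celsius before CellTiter-Glo addition. Luminescence was normalized with no-cell wells as full cytotoxicity and DMSO as baseline.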

Another assay relates to MKL-1. The assay is described as above. To be noted: MCC and control cell lines, CellTiter-Glo viability, 72 h; series mostly up to 46 µM. In short, it runs like this: as §3
The next assay concerns MKL-2. Described as above. To be noted: MCC and control cell lines, CellTiter-Glo viability, 72 h; series mostly up to 46 µM. In short, it runs like this:
as §3

Assay [3] has as its system NIH3T3. Described as above. To be noted: MCC and control cell lines, CellTiter-Glo viability, 72 h; at 44.8 µM (top of the series) unless noted. A digest of the protocol:
as §3

The subject of another assay is UISO. Described as above. To be noted: MCC and control cell lines, CellTiter-Glo viability, 72 h; series mostly up to 46 µM. In short, it runs like this: as §3
For a further assay, the system named is WaGa. The description is as above. To be noted: MCC and control cell lines, CellTiter-Glo viability, 72 h; series mostly up to 46 µM. A digest of the protocol:
as §3

A further assay relates to HEK293. In words: Cytotoxic Profiling of Annotated Libraries Using Quantitative High-Throughput Screening (AID 1296008). On max response: on the % scale 0 is the no-effect control and ±100 the full control effect. As to conditions: Five cell lines viability, CellTiter-Glo ATP luminescence, 48-72 h; max response: stronger effect = lower value. A digest of the protocol: as §2
Another assay deals with MCC-26. In words: qHTS assay to identify novel small-molecules to repurpose for Merkel cell carcinoma treatment (AID 1296009). To be noted: MCC and control cell lines, CellTiter-Glo viability, 72 h; series mostly up to 46 µM. In short, it runs like this: as §3
Assay [4] concerns HACAT. The assay is described as above. To be noted: MCC and control cell lines, CellTiter-Glo viability, 72 h; at 44.8 µM (top of the series) unless noted. A digest of the protocol:
as §3
Further: nearly all actives have a fitted effect of over 60% in size.
Potency means the concentration at half of the fitted maximal effect.

Take `CCCc1nc(C)c2c(=O)[nH]c(-c3cc(S(=O)(=O)N4CCN(CC)CC4)ccc3OCC)nn12`: the Potency result in the assay with TAB109 and in the assay on TAB113 was “inactive” throughout.
Regarding `NC(N)=NC(N)=NCCc1ccccc1`, the Potency result in the assay on PC49, in the assay with SC27B, in the assay on TAB109, in the assay with TAB113, in the assay with TAB165 and with W2 was “inactive” each time.
Take `CC(N)C12CC3CC(CC(C3)C1)C2` (stereo not given): the Potency entry in the assay on PC49, with MCC-13, with MKL-1, in the assay on MKL-2, in the assay on UISO and in the assay on WaGa was “inactive” in each case. Besides, the Potency with W2 was 6750 nM (active). The max response with CRL-7250 was 1.82% (inactive) and 3.28% (inactive); with HaCat [1], 2.96% (inactive) and 2.31% (inactive); in the assay on KB-3-1, 16.9% (inactive) and 3.92% (inactive). Besides, the molecule was called inactive in the assay on NIH3T3 [2] and in the assay on NIH3T3 [3].
`COc1cc(NCc2ccc3nc(N)nc(N)c3c2C)cc(OC)c1OC`: the Potency in the assay on PC49 was 501 nM (active); with SC27B, 2240 nM (active); with TAB109 it was 1000 nM (active); in the assay with TAB113, 2510 nM (active); with TAB165, 1120 nM (active); with W2 it was 301 nM (active). In addition, the Potency is 4.18 µM (active) and 53.1 nM (active) in the assay with HEK293; 1060 nM (active) in the assay on HaCat [1]; 3.32 µM (active) and 326 nM (active) in the assay on KB-3-1; 3.72 µM (active) and 66.8 nM (active) with NIH3T3 [2]; 29600 nM (active) with MKL-1; 18.7 µM (active) with MKL-2. The Potency with WaGa is 2.96 µM (active) and 94.4 nM (active). Moreover, the Potency entry with MCC-13 and in the assay on MCC-26 was “inactive” in each case.
For the molecule `O=C(O)c1ccc(-n2nc(-c3ccccc3O)nc2-c2ccccc2O)cc1`, in the assay with HaCat [1], the max response was 2.92% (inactive) and the call was inactive. Also, in the assay with HACAT [4], the result was inactive. Moreover, the Potency entry in the assay with MCC-13 was “inactive”. Moreover, the Potency in the assay with WaGa was 16.8 µM (active).
For the molecule `CN1CCCC(n2nc(Cc3ccc(Cl)cc3)c3ccccc3c2=O)CC1` (stereo not given), the Potency entry in the assay with PC49 and in the assay with MCC-13 was “inactive” in each case. Also, the Potency was 6010 nM (active) in the assay on W2; “inactive and 11.8 µM (active)” with MCC-26; 1480 nM (active) in the assay on MKL-1; 15 µM (active) and 418 nM (active) in the assay on MKL-2; 13200 nM (active) in the assay with UISO; 0.296 µM (active) with WaGa. Besides, the max response with HaCat [1] was 3.73% (inactive); in the assay on KB-3-1, -6.94% (inactive) and -2.19% (inactive); with NIH3T3 [2] it was 5% (inactive). Further, the molecule was called inactive in the assay on HaCat [1] and in the assay on HACAT [4].
As for `CCCCCCNC(=O)n1cc(F)c(=O)[nH]c1=O`, the Potency was 10000 nM (active) with TAB165; 4780 nM (active) with W2; 1.5 µM (active) and 3.72 µM (active) with NIH3T3 [2]. In addition, the max response with HaCat [1] was -37.7% (inactive); in the assay on KB-3-1, -8.63% (inactive) and -17% (inactive). The Potency result with MCC-13, in the assay on MCC-26, in the assay with MKL-1 and with MKL-2 was “inactive” throughout.
`CCN1CCCC1CNC(=O)c1cc(S(N)(=O)=O)ccc1OC` (stereo not given): the molecule was classed as inactive in the assay with CRL-7250 and in the assay with KB-3-1. For the same molecule, the max response was 2.07% (inactive) in the assay with HaCat [1] and -4.16% (inactive) with NIH3T3 [2]. The Potency result in the assay with MCC-13, in the assay with MCC-26, in the assay with MKL-1, with MKL-2, in the assay on UISO and in the assay on WaGa was “inactive” in each case.
Regarding `CC(C)(C)C(=O)OCOP(=O)(COCCn1cnc2c(N)ncnc21)OCOC(=O)C(C)(C)C`, the Potency entry in the assay with PC49 and in the assay on SC27B was “inactive” throughout.
For `N=C(N)c1ccc(OCCCCCOc2ccc(C(=N)N)cc2)cc1`, the Potency in the assay on PC49 was 708 nM (active); with SC27B, 1120 nM (active); with TAB109 it was 1580 nM (active); with TAB113, 1410 nM (active); with TAB165 it was 501 nM (active); in the assay with W2, 478 nM (active).
